The record followed here is paper PMC4336329 (PLoS ONE, 2015).

SMILES strings stand for the structures. In all, about 310,000 compounds went through this assay and about 14,000 (4.5%) showed an effect of 50% or more. The effect is printed as a negative number. What follows is part of a selection rich in strong results, with near analogues and random picks from the rest.
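Note: peak tail current of the secondary pulse compared with the same well before compound.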

The target of the assay is human ether-à-go-go-related gene (hERG) potassium channel (human, UniProt Q12809). In words: primary screen, population patch clamp on CHO cells stably expressing hERG; higher = less effect of the substance.
Chain of human ether-à-go-go-related gene (hERG) potassium channel (Q12809 whole entry, looked up): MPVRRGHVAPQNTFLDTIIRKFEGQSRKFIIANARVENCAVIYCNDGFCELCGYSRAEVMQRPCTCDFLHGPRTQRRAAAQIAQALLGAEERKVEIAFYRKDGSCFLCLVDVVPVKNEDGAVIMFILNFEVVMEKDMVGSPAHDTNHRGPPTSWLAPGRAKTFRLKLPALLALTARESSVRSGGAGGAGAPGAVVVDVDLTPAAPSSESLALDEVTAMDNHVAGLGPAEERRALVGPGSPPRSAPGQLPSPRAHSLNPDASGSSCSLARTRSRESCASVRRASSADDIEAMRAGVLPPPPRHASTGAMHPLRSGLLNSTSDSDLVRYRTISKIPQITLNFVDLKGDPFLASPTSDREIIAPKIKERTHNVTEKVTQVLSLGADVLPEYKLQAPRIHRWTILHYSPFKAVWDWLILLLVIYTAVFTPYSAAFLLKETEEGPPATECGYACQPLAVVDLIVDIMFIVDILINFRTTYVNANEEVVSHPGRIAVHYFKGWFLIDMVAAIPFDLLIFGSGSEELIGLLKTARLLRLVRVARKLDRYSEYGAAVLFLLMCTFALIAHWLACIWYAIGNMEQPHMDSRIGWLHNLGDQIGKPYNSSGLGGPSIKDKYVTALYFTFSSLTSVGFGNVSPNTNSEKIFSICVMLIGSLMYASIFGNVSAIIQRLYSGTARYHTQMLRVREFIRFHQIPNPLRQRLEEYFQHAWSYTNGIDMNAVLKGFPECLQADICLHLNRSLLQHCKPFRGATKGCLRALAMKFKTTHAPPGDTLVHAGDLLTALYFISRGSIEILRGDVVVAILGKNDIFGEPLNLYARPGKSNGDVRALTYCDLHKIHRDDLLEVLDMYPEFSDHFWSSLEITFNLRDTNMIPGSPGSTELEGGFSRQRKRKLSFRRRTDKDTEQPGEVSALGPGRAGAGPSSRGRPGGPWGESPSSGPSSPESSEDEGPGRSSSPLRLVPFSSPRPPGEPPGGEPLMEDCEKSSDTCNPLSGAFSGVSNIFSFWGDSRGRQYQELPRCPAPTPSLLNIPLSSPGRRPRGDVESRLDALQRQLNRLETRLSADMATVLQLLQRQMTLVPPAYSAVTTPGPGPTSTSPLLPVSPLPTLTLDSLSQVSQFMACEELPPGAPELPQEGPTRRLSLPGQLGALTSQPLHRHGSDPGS
With `CCOc1ccccc1CNCCc1ccc2c(c1)OCO2.Cl`, the “hERG current change (%, negative = inhibition) at 10uM” value is -32.8%.
As for `CCOc1ccccc1NC(=O)c1cccc2c1C(=O)N(C1CCCCC1)C2`, the figure is 9.57%; as for `O=C(Nc1cc(Cl)ccc1-n1cncn1)c1ccc(F)c(S(=O)(=O)N2CCOCC2)c1`, -44.6%; as for `COCCN(C(=O)/C=C/c1ccccc1)c1nnc(-c2cccnc2)s1`, -9.61%.
For `OC1CCN(Cc2ccc3ccccc3c2)CC1`, the “hERG current change (%, negative = inhibition) at 10uM” value is listed as 13.4%.
For `Cc1ccc(COc2coc(CN3CCN(C(=O)c4ccco4)CC3)cc2=O)cc1`, the “hERG current change (%, negative = inhibition) at 10uM” value was -48.4%.
Regarding `CCN1C(=O)c2cccc3c(NS(=O)(=O)c4ccc(NC(C)=O)cc4)ccc1c23`, the “hERG current change (%, negative = inhibition) at 10uM” value came out at -8.89%.
As to `Cc1nc2ccccc2n1CCOc1ccc(F)cc1`, the “hERG current change (%, negative = inhibition) at 10uM” value is reported as -19.8%.
In the case of `CCC1CCCN1Cn1cnc2c([nH]c3ccc(C)cc32)c1=O` (stereo not shown) it was -67.1%; in that of `COc1ccc(NC(=O)c2ccc(-n3cncn3)c([N+](=O)[O-])c2)cc1OC`, -2.52%; in that of `COc1cc2c(cc1OC)C(COc1ccccc1OC)N(C(C)=O)CC2` (stereo not shown), 14.8%.
As for `O=C(NCCCN1CCN(c2cccc(Cl)c2)CC1)c1cccc(N2CCCC2=O)c1`, the figure is -38%; as for `Cc1cccc(CC(=O)Nc2c3c(nn2-c2cccc(Cl)c2)CS(=O)C3)c1` (stereo not shown), 6.32%.
In the case of `CCCCCCCCC[n+]1cccc2c3ccccc3ccc21.[Br-]`, the “hERG current change (%, negative = inhibition) at 10uM” value was -84.8%.
As for `COc1ccccc1NC(=O)CSc1nnc(CNC(=O)COc2ccc(Cl)cc2)o1`, the “hERG current change (%, negative = inhibition) at 10uM” value was -43.7%.
In the case of `COc1ccc2c(c1)CC/C(=C\c1ccc(C)o1)C2=O` it was 8.29%; in that of `O=C(CN1C(=O)CSc2ccc(S(=O)(=O)N3CCOCC3)cc21)NCCCN1CCCCC1`, 18%; in that of `COc1ccc(N2CC(C(=O)OCC(=O)Nc3ccccc3C)CC2=O)cc1` (stereo not shown), 15.6%.
In the case of `CCOC(=O)C1CCN(S(=O)(=O)Cc2ccc(Cl)cc2)CC1` it was 1.25%; in that of `Br.COC(=O)c1ccc(OCCN2C3=NCCN3c3ccccc32)cc1`, -68.7%.
As for `CCNCC(O)c1cccc(O)c1` (stereo not shown), the “hERG current change (%, negative = inhibition) at 10uM” value came to 20.8%.
In the case of `CC(=O)Nc1cc(C(=O)NCc2ccco2)ccc1Sc1ccc(F)cc1` it was -40.8%.
In the case of `Cc1nc2scc(C)n2c(=O)c1S(=O)(=O)N1CCN(c2ccccc2)CC1` it was -26.3%; in that of `CCN(CC)CCSc1nc2ccccc2c(=S)n1-c1ccccc1.Cl`, -51.9%; in that of `CC(=O)N1CCN(c2nnc(-c3ccccc3)c3ccccc23)CC1`, 3.22%.
In the case of `CCOc1ccc(NC2OCC(O)C(O)C2O)c([N+](=O)[O-])c1` (stereo not shown), the “hERG current change (%, negative = inhibition) at 10uM” value is 33.2%.
As for `O=C(/C=C/c1cccc(F)c1)N1CCN(c2ccccn2)CC1`, the figure is -118%.
On to `CCOC(=O)CCNC(=O)N1CCCC(N(C)CCc2ccc(OC)c(OC)c2)C1` (stereo not shown), for which the “hERG current change (%, negative = inhibition) at 10uM” value came out at -6.37%.
In the case of `CC(=O)Nc1sc(NC(=O)c2ccccc2)nc1-c1cccs1` it was 0.00438%; in that of `COc1ccc(C(=O)c2c[nH]c(C(=O)N=CN(C)C)c2)cc1`, 10.2%; in that of `COc1ccc(C(=O)N2CCN(Cc3ccccc3C(F)(F)F)CC2)cc1.O=C(O)C(=O)O`, -1.25%.
With `CCOc1ccc(OCC)c(NC(=O)CN2CCN(c3ccc(C)cc3C)CC2)c1.Cl`, the “hERG current change (%, negative = inhibition) at 10uM” value was -0.937%.
As for `CC(C)CCNC(=O)c1ccc(Cl)c(N)c1`, the figure is 18.9%; as for `COCOc1ccc(C=O)c(O)c1`, 7.21%.
Take `Cc1ccc(NC(=O)C(C)Oc2ccccc2)cc1S(=O)(=O)N1CCCCCC1` (stereo not shown): the “hERG current change (%, negative = inhibition) at 10uM” value is given as -7.7%.
As for `COCc1cc(C)nc(N/N=C/c2ccc(Cl)c(Cl)c2)c1C#N`, the figure is 12.4%; as for `Cn1ccnc1/C(=N\NC(=O)c1ccc(O)cc1)c1cccc([N+](=O)[O-])c1`, -22.7%.
With `CC1CCN(CCOCCOc2ccccc2Br)CC1`, the “hERG current change (%, negative = inhibition) at 10uM” value is -30.1%.
With `COc1ccc(CSc2nc3ccccc3c(=O)n2CCCN2CCOCC2)cc1F`, the “hERG current change (%, negative = inhibition) at 10uM” value is listed as -53.4%.
As for `CCN(CC(=O)Nc1ccc(NC(C)=O)cc1)C(=O)C1CCCN(C(=O)c2ccc(Cl)cc2)C1` (stereo not shown), the figure is -3.75%.
For the molecule `COc1ccc(CC(=O)OC(C)C(=O)c2ccc(C)cc2)cc1` (stereo not shown), the “hERG current change (%, negative = inhibition) at 10uM” value was 20.4%.
In the case of `Cl.O=C(CN1CCCC1)Nc1cccc(Cl)c1` it was -3.66%; in that of `COc1ccc(CN2CCC(Cc3ccccc3)CC2)cc1OC.O=C(O)C(=O)O`, -70.3%.
As to `Fc1ccc(Nc2c3c(nc4ccccc24)CCC3)cc1`, the “hERG current change (%, negative = inhibition) at 10uM” value is -64.3%.
On to `O=C(NCCc1ccco1)C(=O)NCC1CCCN1S(=O)(=O)c1ccccc1` (stereo not shown), for which the “hERG current change (%, negative = inhibition) at 10uM” value worked out at -33.5%.
Turning to `O=C(COCc1cc(-c2ccc3c(c2)OCO3)on1)Nc1cccnc1`, the “hERG current change (%, negative = inhibition) at 10uM” value came out at 10%.
